# Assay outcomes deposited in PubChem BioAssay by National Center for Advancing Translational Sciences (NCATS).
# SW480 rereplic: A quantitative high throughput screen for small molecules that induce DNA re-replication in SW480 colon adenocarcinoma cells. SW480 DNA re-replication, Hoechst DNA content imaging, 48 h. Potency, µM (series often up to 46.1 µM), for the others: at the top dose re-replication activation, most hits filed as activators. 1.8% of 340,000 active. AID 624297, 2012; note: % of control where 0% means no effect; nearly all actives have a fitted effect of over 55% in size
#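 250 cells/well; 23 nL cpd via pin tool; 48 hr, 37 C, 5% CO2; Hoechst 40 min; imager read of total nuclear intensity, ex 405/em 500-530 nm.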
# MCF10A rerep: A quantitative high throughput screen for small molecules that induce DNA re-replication in MCF 10a normal breast cells; MCF 10A DNA re-replication, Hoechst nuclear intensity, 48 h; Potency, µM (doses to about 46.1 µM), without a hit: at the highest dose activity, positive = re-replication, actives largely listed as activators; 2.9% of 350,000 active; AID 624296, 2012; note: % of control where 0% means no effect; nearly all actives have a fitted effect of over 50% in size
# KB-V1 MDR tox: qHTS assay for MDR1-selective chemotherapeutics: Primary screen using the drug-selected MDR subline cells KB-V1 | AID 1347076, 2019 | KB-V1 MDR cells viability, CellTiter-Glo, 72 h | 3.4% of 400,000 active | Potency, µM (titrated, usually from 46.1 µM), hits mostly cytotoxic; note: % is set by controls: 0 for no effect and ±100 for the full control effect; nearly all actives have a fitted effect of over 60% in size
#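 Cells of the MDR subline KB-V1 are plated, dosed with compound at multiple concentrations, and incubated 72 h at 37 degrees C; CellTiter-Glo is then added and luminescence read after 10 min.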
# KB-3-1 tox: qHTS assay for MDR1-selective chemotherapeutics: Primary screen using the parental adenocarcinoma cell KB-3-1; KB-3-1 viability, CellTiter-Glo ATP luminescence, 72 h; Potency, µM (highest dose often 46.1 µM), usual class: cytotoxic; 1.4% of 400,000 active; AID 1347075, 2019; note: % is set by controls: 0 for no effect and ±100 for the full control effect; nearly all actives have a fitted effect of over 60% in size
#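 Cytotoxicity measured as CellTiter-Glo luminescence after 72 h at 37 C. Compound titrations were pinned onto drug-naive KB-3-1 parental adenocarcinoma cells grown in DMEM with 10% FBS, and normalized data fitted to concentration-response curves.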
# ELG1 repair inh: qHTS screen for small molecules that inhibit ELG1-dependent DNA repair in human embryonic kidney (HEK293T) cells expressing luciferase-tagged ELG1. Potency, µM (titrated, usually from 46.1 µM), for inactives: at the highest dose activity change, negative = inhibition, most hits filed as inhibitors. 2.3% of 330,000 active. HEK293T ELG1-luciferase reporter, luminescence, 16 h; DNA damage induced by 5-fluorouridine. AID 504467, 2011; note: % is set by controls: 0 for no effect and ±100 for the full control effect; nearly all actives have a fitted effect of over 55% in size
#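 HEK293T cells expressing luciferase-tagged ELG1 (2,000/well) received 5-Fluorouridine plus compound or DMSO for 16 hr at 37 °C. Luciferase was read by ONE-Glo luminescence after 30 min at room temperature.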
# * = called active by the depositor; i = inactive; ? = inconclusive; nt = no result given; ! = not active in a repeat; [ ] = dose if it differs, or a comment. Hits are enriched below; roughly 8.1% of the tested compounds scored in any of these assays. Calls come from the whole dose curve; as a rule, active = well fitted curve in the direction sought with a large enough effect; inconclusive = small, poorly fitted or top-dose-only effect, or another doubt; inactive = no such curve, though single readings can be large; an effect the other way counts as inactive or inconclusive. Potency is the fitted concentration of half-maximal effect.
SMILES,SW480 rereplic,MCF10A rerep,KB-V1 MDR tox,KB-3-1 tox,ELG1 repair inh
COc1ccc(C2(O)CCN(Cc3nnnn3Cc3ccc(C)cc3)CC2)cc1,?,20.6µM*,i,i,-16.5%
COc1cccc(NC(=O)CN(C)CC(=O)Nc2ccccc2-c2ccccc2)c1,?,-11.3%,i,i,-12.2%
COc1ccc(/C=C/C(=O)OCC(=O)NCc2ccccc2)cc1OC,15.6%,23.1µM*,i,?,-4.7%
O=C(COc1ccc2oc(-c3ccccc3)cc(=O)c2c1)Nc1ccccc1,-0.1%,8.7%,i,i,?
Cc1cc(NS(=O)(=O)c2ccc(NC(=O)COc3ccc(Br)cc3)cc2)nc(C)n1,?,18.4µM*,?,?,11.3%
O=C(Nc1ccc(N2CCN(C(=O)c3ccccc3)CC2)cc1)c1cc2ccccc2o1,-4.8%,10.2%,?,?,9.2µM*
Cc1ccc(OCC(=O)Nc2ccc(-c3nc4ccc(C)cc4o3)cc2)cc1,nt,nt,i,i,nt
NC(=S)NNc1ccnc2cc(Cl)ccc12,-13.5%,7.8%,?,i,-5.9%
Cc1cc(S(=O)(=O)c2ccc(Cl)cc2)nc(S(=O)(=O)c2ccc(Cl)cc2)c1C#N,nt,nt,?,9.2µM*,nt
CCc1ccc(-c2nc(CN3CCC(C(=O)NCc4ccco4)CC3)c(C)o2)cc1,13.1%,?,9.2µM*,?,-14.1%
O=C1C2C3C=CC(C4CC34)C2C(=O)N1/N=C/c1ccc([N+](=O)[O-])o1 (stereo unspecified),10.3µM*,3.26µM*,?,16.4µM*,?
Cc1cc2nc(/N=C(\N)NC(=O)C(C)C)nc(C)c2cc1C,28.1%,-3.2%,i,14.6µM*,-21.3%
O=C(c1cccc([N+](=O)[O-])c1)N1CCc2ccccc21,-0.4%,-7.5%,i,i,1.1%
O=C(NCc1ccco1)C1CCN(c2nc3ccccc3n2Cc2ccc(F)cc2)CC1,1.0%,8.6%,i,i,18.4µM*
Cc1ccc(-n2nnnc2-c2cnn(-c3ccc(F)cc3)c2C(F)(F)F)cc1,-0.1%,13.7%,?,?,?
CC1CCCC(C)N1C(=O)c1ccccc1Nc1ccc(SC(F)F)cc1 (stereo unspecified),?,?,?,?,-4.9%
Cc1ccc(-c2cc(C(=O)Nc3ccccc3C)c3ccccc3n2)o1,1.4%,?,i,i,?
Cc1ccc(-n2nc3c(=O)n(C(C)C(=O)NCc4ccc(Cl)cc4)nc(C)c3c2C)cc1 (stereo unspecified),-1.2%,0.1%,i,8.2µM*,?
Cc1cc(C)nc(SC2=CS(=O)(=O)c3ccccc32)n1,20.6µM*,16.4µM*,?,18.4µM*,?
CCCCCCSc1ccc(-c2nc3ccc(C)cn3c2NCc2ccccc2)cc1,-2.1%[9.22 µM],?,?,?,?
Cc1ccc([C@@H]2[C@@H]3C(=O)N(C)C(=O)[C@@H]3[C@]3(C)C(=O)N(CC4CC4)CC(=O)N23)o1,0.5%,-29.7%,i,i,0.1%
C=CCn1c(N)c(C(=O)OC(C)(C)C)c2nc3ccccc3nc21,?,?,i,i,?
Cc1ccccc1CN(CC(=O)Nc1cccc([N+](=O)[O-])c1)S(=O)(=O)c1ccc(Cl)cc1,?,16.4%,5.8µM*,i,?
COC(=O)c1c(NC(=O)c2nc3nc(C)cc(C(F)F)n3n2)sc2c1CCC2,-1.3%,39.4%,?,i,23.1µM*
COc1ccc(NC(=O)C2Cc3ccccc3C(=O)O2)cc1 (stereo unspecified),0.9%,8.7%,i,i,?
SMILES,SW480 rereplic,MCF10A rerep,KB-V1 MDR tox,KB-3-1 tox,ELG1 repair inh
Cc1ccc(C(NC(=O)N2CCCCC2)=C(Cl)Cl)cc1F,6.51µM*,16.4µM*,i,i,?
CCCCCCCCNC(=S)NCCN1CCCCC1,?,11.6µM*,?,i,-8.6%
CC(C)CNC(=O)c1ccccc1N(Cc1ccccc1)S(C)(=O)=O,11.6µM*,1.5%,i,i,-8.1%
Cn1c(SCC(=O)N/N=C/c2cccnc2)nnc1-c1ccccc1,-9.4%,-9.9%,i,i,2.5%
Cc1cccc(C)c1OCc1cc(C(=O)NC2CCC2)no1,?,?,i,i,?
O=C(Nc1cc(C(F)(F)F)ccc1-n1cncn1)c1ccc(Br)cc1,-2.4%,0.6%,?,i,-5.1%
CCOc1ccc(OCC(=O)Nc2ccc(S(=O)(=O)Nc3cc(C)nc(C)n3)cc2)cc1,-0.2%[9.22 µM],1.1%,i,i,9.5%
Cc1ccc(SCc2cc(=O)[nH]c(/N=C(\N)Nc3ccccc3Sc3ccccc3)n2)cc1,1.2%,1.8%,i,i,-0.8%
CCn1c2ccccc2c2cc(NS(=O)(=O)c3ccccc3C)ccc21,?,?,?,16.4µM*,?
Cc1ccc(C(NC(=O)NC(C)c2ccccc2)C(Cl)(Cl)Cl)cc1F (stereo unspecified),?,14.6µM*,20.6µM*,?,?
N#Cc1c(C(F)(F)F)cc(-c2cccs2)nc1SCC(=O)Nc1ccc(F)cc1,nt,nt,i,i,nt
CC1(C)Oc2ccc3ccc(=O)oc3c2C[C@H]1O,-2.2%,-4.9%,i,i,17.2%
COc1cccc(-c2nc(CS(=O)(=O)CC(=O)NCCc3cc(OC)ccc3OC)c(C)o2)c1,-0.1%,4.8%,?,?,20.6µM*
CCOC(=O)c1sc2nc3c(SCCC(=O)O)cc(C(=O)c4cc(OC)ccc4O)cn3c(=O)c2c1C,2.59µM*,?,i,i,-7.1%
COc1cc(NC(=O)c2ccc(C)cc2C)ccc1NC(=O)c1cc2ccccc2o1,?,9.2µM*,i,?,5.6%
CN(C)/C=C/c1onc(-c2ccccc2Cl)c1C#N,1.5%,18.4µM*,i,i,?
